# Screening data: PubChem, National Center for Advancing Translational Sciences (NCATS)
# Hits are enriched below; roughly 19% of the tested compounds scored in any of these assays.
# KB-3-1 tox = qHTS assay for MDR1-selective chemotherapeutics: Primary screen using the parental adenocarcinoma cell KB-3-1 | KB-3-1 viability, CellTiter-Glo ATP luminescence, 72 h | Potency, µM (highest dose often 46.1 µM), most hits filed as cytotoxic | hit rate 1.4% among 400,000 | AID 1347075, 2019; note: nearly all actives have a fitted effect of over 60% in size
#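 Multi-concentration cytotoxicity screen in KB-3-1 cells grown in DMEM lacking phenol red with 10% FBS. After 72 h at 37 °C with compound, ATP-dependent luminescence was recorded.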
# TDP1 cell noCPT = qHTS for Inhibitors of human tyrosyl-DNA phosphodiesterase 1 (TDP1): qHTS in cells in absence of CPT; DT40 Tdp1-/- hTDP1 cells, no CPT, ATP luminescence, 48 h; Potency, µM (series often up to 46.2 µM), inactives show at the highest dose activity change, negative = growth inhibition, usual class: inhibitors; hit rate 15% among 420,000; AID 686978, 2013; note: nearly all actives have a fitted effect of over 55% in size
#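 Camptothecin absent (DMSO only). Human TDP1-complemented DT40 knockout cells, 400 cells/well, 37 °C for minimum 48 hr; ATP measured via CellTiter-Glo, 30 min dark incubation, luminescence.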
# TDP1 cell CPT = qHTS for Inhibitors of human tyrosyl-DNA phosphodiesterase 1 (TDP1): qHTS in cells in presence of CPT | chicken DT40 Tdp1-/-;hTDP1 cells + 20 nM CPT, ATP luminescence, 48 h | Potency, µM (highest dose often 46.2 µM), for the others: at the top dose activity change, negative = growth inhibition, usual class: inhibitors | hit rate 12% among 420,000 | AID 686979, 2013; note: nearly all actives have a fitted effect of over 55% in size
#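 Chicken DT40 Tdp1-/- cells stably complemented with human TDP1 were seeded at 400 cells/well in medium containing 20 nM camptothecin, exposed to pin-transferred compounds, and grown at 37 °C for at least 48 hr. Viability was read as ATP luminescence.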
# HT1080 IDH1KD tx = qHTS for induction of synthetic lethality in tumor cells producing 2HG: qHTS for the HT-1080-IDH1KD cell line; HT-1080 IDH1 knockdown viability, ATP luminescence, 48 h; Potency, µM (doses to about 46.1 µM), without a hit: top-dose activity, negative = toxicity, actives largely listed as cytotoxic; hit rate 2% among 360,000;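 note: 0% = DMSO wells and -100% = cell-free medium wells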
#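 Luminescent ATP read-out (CellTiter-Glo, 10 min at room temperature) after 48 h compound exposure at 37 °C gave viability of IDH1-knockdown HT-1080 cells. Activity was normalised to DMSO and cell-free wells, then fitted as concentration-response curves.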
# KB-V1 cytotox = qHTS assay for MDR1-selective chemotherapeutics: Primary screen using the drug-selected MDR subline cells KB-V1 | KB-V1 MDR cells viability, CellTiter-Glo, 72 h | Potency, µM (highest dose often 46.1 µM), usual class: cytotoxic | hit rate 3.4% among 400,000 | AID 1347076, 2019; note: nearly all actives have a fitted effect of over 60% in size
#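 Cytotoxicity via CellTiter-Glo luminescence after 72 h compound exposure at 37 degrees C. Cells: drug-selected KB-V1 line, DMEM phenol-red free plus 10% FBS. Compounds tested at multiple concentrations; normalized data fitted to concentration-effect curves.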
# HT1080NT lethal = qHTS for induction of synthetic lethality in tumor cells producing 2HG: qHTS for the HT-1080-NT fibrosarcoma cell line. Potency, µM (highest dose often 46.1 µM), for the others: top-dose activity, negative = less viability, usual class: cytotoxic. HT-1080-NT fibrosarcoma viability, CellTiter-Glo ATP luminescence, 48 h. hit rate 1.6% among 360,000;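 note: NT is the 2HG producing partner of a matched IDH1 knockdown line; 0% = DMSO-treated cells and -100% = media-only wells without cells; nearly all actives have a fitted effect of over 55% in size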
#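 HT-1080-NT; 750 cells/well; 5% FBS RPMI; 48 h compound, 37 degrees C; CellTiter-Glo luminescence; curve fitting and curve-class assignment.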
# The depositor's hits bear a star; i = inactive; u = inconclusive; x = no result shown; ! = not confirmed by another sample; [ ] = remark or other dose. Calls come from the whole dose curve; as a rule, active = well fitted curve in the direction sought with a large enough effect; inconclusive = small, poorly fitted or top-dose-only effect, or another doubt; inactive = no such curve, though single readings can be large; an effect the other way counts as inactive or inconclusive. Unless noted, % is set by controls: 0 for no effect and ±100 for the full control effect; potency is the fitted concentration of half-maximal effect.
SMILES,KB-3-1 tox,TDP1 cell noCPT,TDP1 cell CPT,HT1080 IDH1KD tx,KB-V1 cytotox,HT1080NT lethal
Cc1ccc(C)c(S(=O)(=O)c2nnn3c2nc(NCc2ccc4c(c2)OCO4)c2sccc23)c1,i,u,18µM*,x,i,x
Clc1ccc(-n2ncc3c(NCc4ccccn4)ncnc32)cc1,i,3%,-1%,-10%,23µM*,-3%
CCOc1cc(/C=N/NC(=O)Cc2ccc(C(F)(F)F)cc2[N+](=O)[O-])c(Br)cc1OC,i,u,u,13%,i,8%
CSCCC(=O)N1CCN(CC(=O)N2CCCC2)CC1,i,-10%,6%,13%,i,5%
COC(=O)CC1(C(=O)OC)Nc2cc(Cl)c(Cl)cc2S(=O)(=O)N1O (stereo not given),i,-26%,-3%,8%,i,-7%
Cc1cc(=O)[nH]c(=O)n1Cc1ccccc1,i,7%,9%,16%,i,11%
COc1ccc(C)cc1NC(=O)CNc1ccccc1CN(C)C1CCCCC1,i,u,18µM*,u,i,-24%
CNc1ncnc2c1ncn2[C@H]1CN(C2CCCC2)C[C@@H](CO)O1,i,-9%,1.6µM*,0%,i,11%
Oc1ccc(/C=N/Nc2nc(N3CCCC3)nc(N3CCCC3)n2)cc1O,i,5.8µM*,u,-14%,i,-7%
O=C(NCCNCCO)C1(C(F)(F)F)C/C(=C\CCO)CCCO1 (stereo not given),i,2%,7%,5%,i,11%
Cc1cccc(CNC(=O)C2CCN(S(=O)(=O)c3ccc4c(c3)CCCN4C(=O)C3CCC3)CC2)c1,u,8.2µM*,13µM*,x,i,x
CCC(=O)N1N=C(c2ccc(C)cc2)CC1c1ccco1 (stereo not given),i,13µM*,21µM*,2%,i,2%
COc1ccccc1NC(=S)Nc1cccc2cnccc12,i,23µM*,26µM*,u,u,u
Cc1ccc(Cl)cc1N1CCN(C(=O)C2CCN(Cc3nc(-c4cccc(Cl)c4)oc3C)CC2)CC1,u,15µM*,u,x,u,x
Cc1cccc(N2CCN(C(=O)c3cc4n(n3)C(C(F)(F)F)CC(c3ccco3)N4)CC2)c1C (stereo not given),u,15µM*,21µM*,u,u,u
CCCNC(=O)CCc1nnc2ccc(N3CCN(c4cccc(OC)c4)CC3)nn12,x,u,-12%,x,x,x
Cc1cc(C)n(C(=O)c2c([N+](=O)[O-])c(C)nn2C)n1,i,-1%,-13%,-12%,i,1%
Cc1cccc(N(C(=O)CNC(=O)c2ccco2)C(C(=O)NC2CCCC2)c2cccnc2)c1C (stereo not given),i,7%,25%,16%,i,25%
Cn1cc(-c2cc3n(n2)CCC(=O)N3CCCC(=O)Nc2ccc(F)cc2F)c2ccccc21,i,u,u,x,i,x
COc1cccc(-c2nnc(SCc3ccc(C#N)cc3)n2Cc2ccco2)c1,i,23µM*,u,-19%,u,-27%
CCNC(=O)C1CCCN(C(=O)c2c(-c3ccccc3)noc2C)CC1 (stereo not given),i,2%,-5%,3%,i,15%
CCOc1ccc(NC(=O)C2=C(C)C(=O)OC23CCC(C)CC3)cc1 (stereo not given),i,16µM*,u,-9%,i,2%
CN(C)CCCN(C(=O)c1ccc2c(c1)OCCO2)c1nc2ccccc2s1,x,16µM*,u,x,x,x
COC(=O)C1=C(C)OC(N)=C(C#N)C1c1ccccc1F (stereo not given),i,-9%,-22%,-5%,u,4%
CCN(C[C@H]1N[C@@](C)(C(=O)OC)[C@H]2C(=O)N(Cc3ccccc3)C(=O)[C@@H]12)C(=O)COC,i,13%,-3%,6%,i,15%
SMILES,KB-3-1 tox,TDP1 cell noCPT,TDP1 cell CPT,HT1080 IDH1KD tx,KB-V1 cytotox,HT1080NT lethal
CCCCc1nc2sc3c(SCC(=O)NCc4ccco4)ncnc3c2c2c1CCC2,i,11µM*,13µM*,1%,u,0%
COc1cc(/C=C/C(=O)OCC(=O)Nc2ccc3c(c2)OCO3)ccc1O,i,-26%,u,0%,i,4%
CC(=O)c1cc(NC(=O)c2ccc(C)cc2)c(=O)oc1C,i,u,23µM*,u,i,-8%
OCCN(Cc1cccnc1)Cc1ccccn1,i,u,u,-17%,10µM*,6%
Cc1cc(Cl)cc(C)c1OCCCCCn1ccnc1,i,u,18µM*,-8%,i,3%
Cc1c(Cl)ccc2sc(N3CCN(C(=O)C4=COCCO4)CC3)nc12,i,u,u,-2%,i,-1%
CCCCn1c(=NC(=O)c2cccnc2)c(C(=O)OCC)cc2c(=O)n3ccccc3nc21,u,16µM*,23µM*,-2%,u,6%
CN1CCN(c2ccc(S(=O)(=O)N3CCCCC3)cc2NC(=O)COc2ccc([N+](=O)[O-])cc2)CC1,i,-29%,-1%,1%,i,-13%
O=C1CC(c2ccc(F)cc2)Cc2nc(N3CCOCC3)ncc21 (stereo not given),i,u,-21%,11%,u,2%
COC(=O)N1CCC2(CCCN(c3cccc(-c4ccccc4)c3)C2)CC1,x,u,8%,x,x,x
O=C(NCC(c1ccc(F)cc1)N1CCOCC1)c1ccc(Br)o1 (stereo not given),i,-6%,u,0%,u,-8%
Nc1nnc(CC(=O)N/N=C/c2ccc(-c3ccc(Cl)cc3Cl)o2)s1,i,-15%,-16%,-2%,i,2%
CCOC(=O)CC(NC(=O)Cn1nnc(-c2ccccc2F)n1)c1ccccc1Cl (stereo not given),u,u,u,3%,u,0%
CCCOc1ccc(Br)cc1CSC(=N)N,8.2µM*,2.1µM*,6.5µM*,u,i,-28%
